CF NFkB block: blocks PAF-induced NF-kB reporter in cystic fibrosis cells; inhibition, % at 5 µM; 360,000 compounds, 0.86% hits; KKLEB NF-kB-GFP reporter, GFP fluorescence overnight;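 active means at least 50% inhibition at 5 µM, scaled per plate between neutral and stimulator controls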;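 further: PAF is a Pseudomonas aeruginosa culture filtrate used as stimulus; plate controls were PAF-stimulated DMSO wells for no effect and unstimulated DMSO wells for full effect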
KKLEB tox: reduces viability of KKLEB cystic fibrosis airway cells. AID 602141. KKLEB CF airway cells viability, ATPlite luminescence, overnight; stronger effect = lower value; cells stimulated with P. aeruginosa culture filtrate. activity change (cytotoxicity), % at 5 µM. 360,000 compounds, 0.36% hits;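 active means corrected activity change at or below -50% at 5 µM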
HIF-2a inh: HIF-2a inhibition; 786-0 RCC cells HIF-2a reporter, luciferase luminescence, overnight; inhibition, % at 18.8 µM; 360,000 compounds, 0.72% hits; AID 624352;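 active means inhibition of the luminescence signal of 40% or more relative to plate controls, in a single-dose primary screen at 18.75 µM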
TRPM1 prom inh: reduces MITF-dependent TRPM1 promoter luciferase signal. AID 488899. SK-MEL-5 TRPM1 promoter luciferase, 24 h. 330,000 compounds, 0.83% hits. inhibition, % at 12.5 µM;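 active means mean inhibition across replicates of 60% or more, whatever share of single replicates reaches that level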
Peg3 promoter: reduces Peg3 promoter-driven luciferase expression in HeLa | HeLa PEG-Prom luciferase reporter, luminescence, overnight | inhibition, % at 20 µM | 360,000 compounds, 1.7% hits;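 active means inhibition of at least 50% at 20 µM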
CHOP inhibitor: inhibitors of CHOP induction in ER stress response; CHO-K1 CHOP-promoter luciferase, tunicamycin-induced, 15-18 h; inhibition, % at 10 µM; 220,000 compounds, 3.8% hits; AID 2732;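 active means compounds that reduced the stress-induced luciferase reporter signal by more than about 70% of percent inhibition, limit read from the data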;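 further: 0% = tunicamycin plus vehicle and 100% = wells without tunicamycin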
CF NFkB inh conf: confirmation of cystic fibrosis induced NF-kB inhibitors; AID 602472; shares compounds with CF NFkB block; inhibition, % at 5 µM; KKLEB CF airway cells, PAF-induced NF-kB-GFP fluorescence, overnight; 1,300 compounds, 64% hits; in the data active means inhibition above about 40%;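 further: stimulus PAF is a Pseudomonas aeruginosa filtrate and not platelet activating factor; plate controls were DMSO wells with stimulus for no effect and unstimulated DMSO wells for full effect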
Active calls of the source: *; . = no result shown. Shown are actives, neighbours in structure and some others; about 4.3% of the full set was active somewhere.

SMILES | CF NFkB block | KKLEB tox | HIF-2a inh | TRPM1 prom inh | Peg3 promoter | CHOP inhibitor | CF NFkB inh conf
Fc1cccc(Cc2c(-c3ccco3)nc3ccc(Br)cn23)c1 | 52.0* | -11.2 | 14.3 | . | -2.3 | . | 11.2
ON=C1c2ccccc2-c2ccccc21 | 62.3* | 3.5 | -12.0 | -2.6 | -76.9 | . | 52.8*
N#CC1=C(N)NC(SCC(=O)c2ccccc2)=C(C#N)C12CCCC2 | -9.0 | 7.4 | -64.6 | -3.9 | -41.2 | -3.4 | .
O=C(CCc1ccccc1)N=C1SC2CS(=O)(=O)CC2N1Cc1ccccc1 (stereo not given) | 50.2* | -9.1 | 2.3 | 10.0 | 6.7 | . | 22.3
Cc1ccc(S(=O)(=O)Nc2ccc3cc([N+](=O)[O-])ccc3c2[N+](=O)[O-])cc1 | 50.2* | -24.1 | -25.9 | 20.6 | 47.7 | . | 74.6*
COCc1cc(S(=O)c2ccc(Cl)cc2)nc(C)n1 (stereo not given) | 87.2* | 0.0 | 28.6 | 16.7 | 33.6 | 0.9 | 82.8*
CCc1nc(Cl)c(C#N)c2c1CCCC2 | 54.6* | -0.1 | 28.3 | -8.1 | -18.6 | 46.2 | 75.2*
CC(C)Cc1nc(Cl)c(C#N)c2c1CCCC2 | 35.5 | 2.5 | 17.2 | 0.3 | 18.2 | 16.0 | .
Cc1cccc(C(=O)NC(=S)NNC(=O)COc2c(C)cccc2C)c1 | 0.7 | -9.7 | 14.1 | 9.4 | -24.8 | -32.4 | .
CN(CC(=O)Nc1ncn[nH]1)S(=O)(=O)c1cc(Cl)ccc1Cl | -13.1 | 15.1 | 8.3 | 11.5 | 20.9 | . | .
Oc1cc(NCc2ccc(F)cc2)cc2cccnc12 | 51.2* | 25.1 | 0.9 | 56.2 | 8.0 | . | 39.5
Cc1ccc(S(=O)(=O)n2nc(OC(=O)c3c(-c4ccccc4Cl)noc3C)cc2N)cc1 | 26.9 | -4.8 | 17.4 | 10.7 | 17.4 | 20.8 | .
FC(F)(F)c1ccccc1Cc1c(-c2ccco2)nc2ccc(Br)cn12 | 62.5* | -16.8 | 23.6 | . | 13.5 | . | 11.3
COc1ccc(C2=Nn3c(nnc3-c3ccncc3)SC2)cc1 | 72.4* | -33.2 | 10.9 | -15.4 | 4.8 | 38.9 | 75.8*
COc1ccc(S(=O)(=O)N(C)C[C@H]2Oc3c(NC(=O)CCC(F)(F)F)cccc3C(=O)N([C@H](C)CO)C[C@@H]2C)cc1 | -25.4 | -0.8 | 8.5 | 9.0 | -7.2 | . | .
CCOCCCNC(=S)N(CCO)Cc1cc2cc3c(cc2[nH]c1=O)OCCO3 | 5.5 | -6.5 | 10.7 | -1.1 | 3.9 | . | .
CC1=C(/C=C/C(C)=C/C=C/C(C)=C\C(=O)O)C(C)(C)CCC1 | 65.9* | -9.3 | 12.8 | -33.5 | -20.3 | -13.8 | 69.8*
Cc1cc(C)nc(CCNC(=O)CC2C(=O)NCCN2Cc2ccccc2)n1 (stereo not given) | 1.5 | -3.7 | 5.6 | -10.3 | -5.7 | . | .
COc1ccc(NC(=O)c2nc(S(=O)(=O)Cc3cccc(C)c3)ncc2Cl)c(OC)c1 | 93.0* | -38.5 | -0.7 | 42.6 | 108.0* | . | 52.4*
O=C(O)c1ccc(-n2ncc(Cl)c(Cl)c2=O)cc1 | 74.3* | -45.0 | -13.7 | . | -15.9 | . | -39.4
Cc1ccccc1OCC(=O)N/N=C/C=C/c1ccccc1 | 18.5 | -16.6 | -20.6 | -16.9 | -9.1 | 20.1 | .
NC(=O)C(=O)N/N=C/c1c2ccccc2cc2ccccc12 | -34.1 | -10.0 | 13.0 | 21.6 | 8.1 | . | .
Cc1ccc(-c2cc(C(=O)N(C)Cc3cnn(C)c3C)c3cc(Br)ccc3n2)cc1 | 66.9* | -6.7 | -42.6 | 0.9 | -16.9 | 8.1 | 58.1*
COc1ccc(N(CCCN2C(=O)c3cccc4cccc(c34)C2=O)C(=O)c2ccncc2)cc1 | 50.1* | -24.2 | -76.4 | -1.2 | -74.8 | -6.8 | 45.3*
COC(=O)c1ccc(NC(=O)c2cc[n+]([O-])cc2)cc1 | 4.3 | -2.2 | 4.5 | 3.2 | 4.8 | . | .
SMILES | CF NFkB block | KKLEB tox | HIF-2a inh | TRPM1 prom inh | Peg3 promoter | CHOP inhibitor | CF NFkB inh conf
CC(=O)c1ccc(Sc2nnnn2-c2ccccc2)c([N+](=O)[O-])c1 | 76.3* | -32.0 | 12.6 | 62.8* | 38.2 | -16.8 | 28.4
CCN1CCN(Cc2ccc(NC(=O)c3ccc(C)c(NC(=O)c4ccc5n[nH]nc5c4)c3)cc2C(F)(F)F)CC1 | 55.2* | -10.8 | 15.0 | 29.0 | -9.6 | 33.4 | 69.5*
CCN1CCN(C(=O)C2CCC(=O)N(Cc3cccc(C(F)(F)F)c3)C2)CC1 (stereo not given) | 22.5 | -7.4 | 9.2 | 4.9 | 14.1 | . | .
CCOc1ccccc1OC(=O)CN1C(=O)c2ccccc2C1=O | -5.5 | 1.8 | 19.3 | -0.6 | -3.8 | . | .
COc1ccc(NC(=O)c2c(C)noc2C(C)C)cc1S(=O)(=O)N1CCCCC1 | 0.1 | 1.8 | 7.6 | 11.5 | 20.1 | . | .
COc1ccc(/C=C2\Sc3ccc(C(=O)N4CCc5ccccc5C4)cc3N(C)C2=O)cc1 | . | . | . | . | . | 34.2 | .
C=C(CCC(=O)c1ccccc1)C(=O)c1ccccc1 | 79.6* | -40.0 | -49.8 | 2.5 | 62.9* | -8.0 | -63.1
Cc1onc(-c2ccccc2Cl)c1C(=O)Oc1cc(N)n(S(=O)(=O)c2ccc(F)cc2)n1 | 62.5* | -20.7 | 22.6 | 4.3 | 21.5 | 3.7 | 28.2
COc1ccccc1-c1cc(NC=O)c2ncc(-c3cccc(C(C)=O)c3)n2c1 | 59.1* | -19.0 | -29.3 | . | 42.3 | . | 44.4*
Cn1c(=O)n(C)c2cc(NC(=O)CSc3ccccc3)ccc21 | -17.4 | -4.3 | -16.2 | -9.4 | -4.0 | . | .
CC(C)(C)c1nc(NC(=O)Nc2ccccc2)sc1Br | 69.1* | -48.9 | -299.1 | -64.9 | -198.0 | 104.7* | 64.8*
Nc1nccc(-c2cc(-c3ccc(Cl)cc3Cl)no2)n1 | 51.4* | -21.8 | -230.9 | -22.9 | -111.5 | 53.6 | 27.0
Cc1ccc(C(C)C)c(OCCNCCc2ccccc2)c1 | 19.7 | -22.8 | 7.2 | 45.9 | 40.0 | . | .
COc1cccc(CNC(=O)[C@@H]2CCCN2C(=O)[C@@H]2CCCN2S(=O)(=O)c2ccc(OC)c(C)c2)c1 | . | . | 9.3 | . | . | . | .
C(=C\c1ccccc1)/CN1CCN(C(c2ccccc2)c2ccccc2)CC1 | -7.9 | 3.3 | -15.2 | -1.3 | -6.2 | 22.6 | .
COC(=O)c1ccc2nc(-c3ccco3)c(Cc3ccccc3)n2c1 | 53.9* | -8.5 | -17.4 | . | -35.5 | . | 10.0
CC1CCN(C(=O)C2CCN(S(=O)(=O)c3cc(Cl)ccc3Cl)CC2)CC1 | 6.3 | -0.6 | 14.6 | -3.8 | 21.5 | -5.1 | .
O=C1NCCc2c1[nH]c1c(Cl)ccc(Cl)c21 | 55.6* | -14.7 | 37.5 | -15.1 | 16.8 | 51.8 | 70.9*
Cc1cc(C)c(C#N)c(SCC(=O)c2ccc(Cl)cc2Cl)n1 | 71.6* | -5.1 | -15.8 | 3.1 | 60.0* | 37.8 | 67.2*
COc1ccccc1NC(=O)c1cc2c(CO)cnc(C)c2oc1=Nc1ccc(OC)c(OC)c1 | 85.6* | -49.3 | 1.0 | 14.2 | 56.3* | . | 85.5*
C[C@H](CO)N1C[C@H](C)[C@@H](CN(C)S(=O)(=O)c2cccs2)Oc2c(NS(=O)(=O)c3ccccc3)cccc2C1=O | -1.3 | 3.6 | 0.4 | -1.7 | -4.0 | . | .
CCC(CO)Oc1cc(NCc2ccc(Cl)cc2Cl)c2ncn(C(C)C)c2c1 (stereo not given) | 60.1* | -2.5 | 20.1 | 7.4 | 14.0 | . | 45.2*
COC(=O)c1cc(=O)n(CCc2ccccc2)c(=Nc2ccc(F)cc2)s1 | -1.0 | -14.0 | 9.6 | . | 14.7 | 4.7 | .

High-throughput results: PubChem BioAssay, several laboratories
